The target in assay [1] is Serine/threonine-protein kinase pim-2 (Homo sapiens) (UniProt Q9P1W9). The note with it: at 1 µM.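 Also: each value is a mean of the inhibition measurements against the kinase.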
Assay [2] has as its target Serine/threonine-protein kinase pim-3 (Homo sapiens) (UniProt Q86V86). The following applies: at 0.1 µM.
For assay [3] the target is unchanged. The note with it: at 1 µM.
Assay [4] concerns the target T1, MAP kinase-activated protein kinase 5 (Homo sapiens) (UniProt Q8IW41).
T1 sequence (whole entry): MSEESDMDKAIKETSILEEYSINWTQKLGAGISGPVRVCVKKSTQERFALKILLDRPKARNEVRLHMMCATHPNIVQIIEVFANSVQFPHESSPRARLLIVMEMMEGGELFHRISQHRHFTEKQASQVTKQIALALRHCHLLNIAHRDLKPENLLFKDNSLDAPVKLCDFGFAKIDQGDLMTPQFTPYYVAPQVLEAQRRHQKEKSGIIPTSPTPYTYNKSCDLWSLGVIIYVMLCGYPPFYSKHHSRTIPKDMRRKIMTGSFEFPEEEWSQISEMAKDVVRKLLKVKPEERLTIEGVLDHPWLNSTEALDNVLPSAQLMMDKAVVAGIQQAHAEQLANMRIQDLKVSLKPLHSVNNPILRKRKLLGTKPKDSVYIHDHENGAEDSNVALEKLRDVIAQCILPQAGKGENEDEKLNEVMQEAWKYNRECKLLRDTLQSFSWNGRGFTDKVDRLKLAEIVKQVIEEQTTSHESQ
The note with it: at 0.1 µM.

In assay [5] the target is T1, MAP kinase-activated protein kinase 5 (Homo sapiens). The note with it: at 1 µM.
Assay [6] concerns the target Serine/threonine-protein kinase SIK1 (Homo sapiens) (UniProt P57059). The following applies: at 0.1 µM.
For assay [7] the target is unchanged. The following applies: at 1 µM.
The target of assay [8] is Serine/threonine-protein kinase SIK2 (Homo sapiens) (UniProt Q9H0K1). The following applies: at 0.1 µM.
Assay [9] has the same target. The note with it: at 1 µM.
Assay [10] deals with T2, Serine/threonine-protein kinase TBK1 (Homo sapiens) (UniProt Q9UHD2).
T2 sequence (whole entry): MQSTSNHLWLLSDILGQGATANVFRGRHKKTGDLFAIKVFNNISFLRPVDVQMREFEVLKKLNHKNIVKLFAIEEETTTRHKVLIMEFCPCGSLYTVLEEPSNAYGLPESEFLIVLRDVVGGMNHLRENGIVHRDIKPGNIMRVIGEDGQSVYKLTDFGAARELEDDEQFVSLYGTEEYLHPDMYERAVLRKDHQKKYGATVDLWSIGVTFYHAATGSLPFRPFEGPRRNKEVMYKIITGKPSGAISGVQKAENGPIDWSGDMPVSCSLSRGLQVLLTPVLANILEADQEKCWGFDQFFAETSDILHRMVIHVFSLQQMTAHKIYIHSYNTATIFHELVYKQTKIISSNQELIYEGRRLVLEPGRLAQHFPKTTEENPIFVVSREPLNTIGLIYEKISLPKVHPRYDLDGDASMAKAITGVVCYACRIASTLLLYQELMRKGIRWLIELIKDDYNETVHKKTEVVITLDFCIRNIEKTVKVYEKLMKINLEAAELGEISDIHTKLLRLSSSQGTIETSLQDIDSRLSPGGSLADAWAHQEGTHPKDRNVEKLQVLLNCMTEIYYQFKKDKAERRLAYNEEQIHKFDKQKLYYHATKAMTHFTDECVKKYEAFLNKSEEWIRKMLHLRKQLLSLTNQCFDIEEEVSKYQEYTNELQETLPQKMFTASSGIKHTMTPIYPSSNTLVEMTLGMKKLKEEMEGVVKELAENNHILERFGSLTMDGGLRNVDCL
The following applies: at 0.1 µM.

Assay [11] addresses T2, Serine/threonine-protein kinase TBK1 (Homo sapiens). The note with it: at 1 µM.
Assay [12] addresses T3, Testis-specific serine/threonine-protein kinase 1 (Homo sapiens) (UniProt Q9BXA7).
T3 sequence (whole entry): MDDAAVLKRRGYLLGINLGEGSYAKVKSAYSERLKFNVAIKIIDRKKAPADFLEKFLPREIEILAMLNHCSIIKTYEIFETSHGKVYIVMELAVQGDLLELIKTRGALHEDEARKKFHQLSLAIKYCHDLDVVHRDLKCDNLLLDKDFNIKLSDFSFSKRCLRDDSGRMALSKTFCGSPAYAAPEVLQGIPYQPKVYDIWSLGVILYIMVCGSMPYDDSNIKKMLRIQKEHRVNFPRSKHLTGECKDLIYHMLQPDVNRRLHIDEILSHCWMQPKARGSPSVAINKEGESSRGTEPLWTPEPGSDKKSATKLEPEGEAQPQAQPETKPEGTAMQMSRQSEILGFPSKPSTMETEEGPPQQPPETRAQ
The following applies: at 0.1 µM.

The target in assay [13] is T3, Testis-specific serine/threonine-protein kinase 1 (Homo sapiens). The following applies: at 1 µM.
The target of assay [14] is T4, Testis-specific serine/threonine-protein kinase 2 (Homo sapiens) (UniProt Q96PF2).
T4 sequence (whole entry): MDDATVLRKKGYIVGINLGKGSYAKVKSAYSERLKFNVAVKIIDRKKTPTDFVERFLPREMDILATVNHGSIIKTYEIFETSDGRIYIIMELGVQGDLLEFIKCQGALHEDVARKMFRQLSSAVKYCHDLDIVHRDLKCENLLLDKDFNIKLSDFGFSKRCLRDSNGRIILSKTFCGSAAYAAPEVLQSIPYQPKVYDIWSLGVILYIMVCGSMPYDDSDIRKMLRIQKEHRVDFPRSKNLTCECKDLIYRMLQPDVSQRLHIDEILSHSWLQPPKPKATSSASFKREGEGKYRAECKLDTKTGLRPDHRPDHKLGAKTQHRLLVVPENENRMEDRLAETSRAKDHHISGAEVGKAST
The note with it: at 0.1 µM.

For assay [15], the target named is T4, Testis-specific serine/threonine-protein kinase 2 (Homo sapiens). The note with it: at 1 µM.
The target in assay [16] is Casein kinase I isoform alpha (Homo sapiens) (UniProt P48729). The note with it: at 0.1 µM.
For assay [17] the target is unchanged. The following applies: at 1 µM.
The target in assay [18] is Casein kinase I isoform gamma-1 (Homo sapiens) (UniProt Q9HCP0). The following applies: at 0.1 µM.
The target is the same in assay [19]. The note with it: at 1 µM.
The target of assay [20] is Casein kinase I isoform gamma-2 (Homo sapiens) (UniProt P78368). The note with it: at 0.1 µM.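 Also: values are mean inhibition figures reported as part of the GSK PKIS dataset.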
Casein kinase I isoform gamma-2 (Homo sapiens), sequence (P78368 whole entry, looked up, canonical isoform): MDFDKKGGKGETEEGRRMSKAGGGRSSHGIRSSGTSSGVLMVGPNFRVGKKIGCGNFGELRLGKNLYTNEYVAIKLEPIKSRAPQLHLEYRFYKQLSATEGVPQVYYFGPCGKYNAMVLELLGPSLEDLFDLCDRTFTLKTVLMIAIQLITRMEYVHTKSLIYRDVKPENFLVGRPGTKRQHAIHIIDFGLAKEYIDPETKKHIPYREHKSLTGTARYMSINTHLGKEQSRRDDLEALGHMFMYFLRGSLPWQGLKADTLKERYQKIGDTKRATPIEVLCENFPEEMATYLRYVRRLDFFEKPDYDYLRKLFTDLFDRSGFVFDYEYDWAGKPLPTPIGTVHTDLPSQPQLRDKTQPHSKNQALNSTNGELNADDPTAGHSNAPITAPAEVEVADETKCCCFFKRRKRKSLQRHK

Serine/threonine-protein kinase SIK2 (Homo sapiens), sequence (Q9H0K1 whole entry, looked up): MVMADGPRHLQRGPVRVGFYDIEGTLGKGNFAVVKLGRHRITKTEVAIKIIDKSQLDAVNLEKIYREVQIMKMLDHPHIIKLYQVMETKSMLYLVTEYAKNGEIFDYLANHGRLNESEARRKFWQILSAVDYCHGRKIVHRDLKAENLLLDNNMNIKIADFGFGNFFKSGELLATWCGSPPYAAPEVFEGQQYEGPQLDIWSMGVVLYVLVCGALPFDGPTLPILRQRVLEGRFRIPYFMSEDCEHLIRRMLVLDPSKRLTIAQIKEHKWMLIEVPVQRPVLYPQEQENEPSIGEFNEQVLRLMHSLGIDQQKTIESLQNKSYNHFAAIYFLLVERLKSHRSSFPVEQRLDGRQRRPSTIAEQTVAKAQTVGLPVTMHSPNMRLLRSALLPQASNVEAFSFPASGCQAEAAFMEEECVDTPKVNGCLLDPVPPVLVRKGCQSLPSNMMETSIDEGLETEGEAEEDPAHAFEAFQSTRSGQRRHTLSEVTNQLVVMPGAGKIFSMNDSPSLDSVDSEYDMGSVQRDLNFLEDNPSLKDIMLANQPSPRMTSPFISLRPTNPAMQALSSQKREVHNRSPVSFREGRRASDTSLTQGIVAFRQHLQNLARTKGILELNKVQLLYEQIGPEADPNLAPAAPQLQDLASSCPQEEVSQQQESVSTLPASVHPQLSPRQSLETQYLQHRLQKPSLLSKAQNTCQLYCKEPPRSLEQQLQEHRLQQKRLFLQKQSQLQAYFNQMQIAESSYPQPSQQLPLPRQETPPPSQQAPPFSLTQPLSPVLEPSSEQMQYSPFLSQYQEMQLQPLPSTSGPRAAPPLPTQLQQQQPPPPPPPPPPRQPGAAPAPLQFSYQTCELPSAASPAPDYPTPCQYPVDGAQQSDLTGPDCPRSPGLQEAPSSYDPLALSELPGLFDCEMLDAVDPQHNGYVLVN
Casein kinase I isoform gamma-1 (Homo sapiens), sequence (Q9HCP0 whole entry, looked up, canonical isoform): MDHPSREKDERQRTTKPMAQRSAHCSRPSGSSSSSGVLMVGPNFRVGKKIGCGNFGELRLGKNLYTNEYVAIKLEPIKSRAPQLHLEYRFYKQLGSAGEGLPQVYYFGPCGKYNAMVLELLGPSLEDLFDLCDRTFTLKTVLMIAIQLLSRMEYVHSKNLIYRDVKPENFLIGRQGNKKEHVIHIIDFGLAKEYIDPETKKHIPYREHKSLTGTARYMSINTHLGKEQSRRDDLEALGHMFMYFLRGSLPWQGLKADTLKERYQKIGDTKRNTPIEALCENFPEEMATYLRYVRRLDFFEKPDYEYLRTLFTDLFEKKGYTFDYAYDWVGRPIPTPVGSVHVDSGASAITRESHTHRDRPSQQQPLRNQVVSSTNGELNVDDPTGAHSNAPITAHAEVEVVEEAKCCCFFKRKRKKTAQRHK
Casein kinase I isoform alpha (Homo sapiens), sequence (P48729 2-337 limits assumed): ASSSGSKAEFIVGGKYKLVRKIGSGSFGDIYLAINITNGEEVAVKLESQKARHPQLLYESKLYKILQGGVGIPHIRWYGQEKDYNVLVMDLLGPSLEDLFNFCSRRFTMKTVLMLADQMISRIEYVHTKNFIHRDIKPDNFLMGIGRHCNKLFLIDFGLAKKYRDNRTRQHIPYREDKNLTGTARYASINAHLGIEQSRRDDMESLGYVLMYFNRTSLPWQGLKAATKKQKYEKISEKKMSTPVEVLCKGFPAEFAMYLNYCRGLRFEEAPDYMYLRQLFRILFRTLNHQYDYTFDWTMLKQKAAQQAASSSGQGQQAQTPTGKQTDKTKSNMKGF
Serine/threonine-protein kinase SIK1 (Homo sapiens), sequence (P57059 whole entry): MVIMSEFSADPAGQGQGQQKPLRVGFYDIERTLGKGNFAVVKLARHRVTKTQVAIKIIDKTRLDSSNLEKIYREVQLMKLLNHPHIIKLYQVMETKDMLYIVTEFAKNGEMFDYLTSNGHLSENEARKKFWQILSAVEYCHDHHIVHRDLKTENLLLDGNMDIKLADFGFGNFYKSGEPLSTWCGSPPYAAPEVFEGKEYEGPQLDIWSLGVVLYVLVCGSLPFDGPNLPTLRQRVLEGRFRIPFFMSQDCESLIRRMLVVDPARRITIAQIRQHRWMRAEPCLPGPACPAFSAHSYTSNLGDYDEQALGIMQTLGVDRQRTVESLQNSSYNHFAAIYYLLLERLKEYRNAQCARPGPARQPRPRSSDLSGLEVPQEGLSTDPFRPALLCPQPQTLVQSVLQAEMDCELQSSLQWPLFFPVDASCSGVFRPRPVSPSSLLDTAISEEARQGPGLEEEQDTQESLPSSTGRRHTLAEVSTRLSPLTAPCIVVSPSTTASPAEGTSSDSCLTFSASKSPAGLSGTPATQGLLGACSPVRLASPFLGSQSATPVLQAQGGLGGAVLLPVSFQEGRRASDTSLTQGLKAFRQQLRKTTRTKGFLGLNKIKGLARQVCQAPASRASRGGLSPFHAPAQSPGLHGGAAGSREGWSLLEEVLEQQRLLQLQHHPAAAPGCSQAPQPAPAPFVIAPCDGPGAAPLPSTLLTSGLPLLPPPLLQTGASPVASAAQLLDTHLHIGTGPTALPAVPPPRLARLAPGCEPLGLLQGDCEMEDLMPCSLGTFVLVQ
Serine/threonine-protein kinase pim-2 (Homo sapiens), sequence (Q9P1W9 whole entry, looked up): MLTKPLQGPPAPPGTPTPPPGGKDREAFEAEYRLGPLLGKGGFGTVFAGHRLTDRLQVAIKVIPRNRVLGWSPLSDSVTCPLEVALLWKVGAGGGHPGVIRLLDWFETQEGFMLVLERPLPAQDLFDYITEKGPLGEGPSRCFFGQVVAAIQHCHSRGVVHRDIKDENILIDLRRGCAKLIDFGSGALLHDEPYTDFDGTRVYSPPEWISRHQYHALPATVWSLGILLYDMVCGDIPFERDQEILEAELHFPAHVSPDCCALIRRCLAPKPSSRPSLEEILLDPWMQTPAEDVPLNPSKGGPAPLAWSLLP

`O=C(Nc1ccc(Oc2ccc3[nH]c(NC(=O)c4ccco4)nc3c2)cc1)Nc1cc(C(F)(F)F)ccc1F`: the inhibition (commonly the relative decrease from the control value, in per cent) in assay [1] is -3.75%; in assay [2] it was 0.09%; in assay [3], 0.78%; in assay [4], -0.29%; in assay [5] it was -0.75%; in [6], 4.18%. Further, the inhibition in [7] was 4.41%; in assay [8] it was -4.88%; in [9] it was 0.5%; in assay [10], 0.65%; in [11], 0.97%; in assay [12], 0.73%. In addition, the inhibition in assay [13] was 0.2%; in assay [14], 0.45%; in assay [15] it was -0.72%; in assay [16] it was 0.72%; in assay [17], 1.23%; in assay [18] it was -3.78%. In addition, the values for the inhibition in assay [19] and in assay [20] were -2.12% and -4.05%, respectively.
As for `COc1cccc(-n2ncc3c(N/N=C/c4ccc(S(C)(=O)=O)cc4)ncnc32)c1`, the inhibition in assay [1] is -2.5%; in assay [2] it was 0.09%; in assay [3], 2.23%; in assay [4], 0.26%; in [5], 0.26%; in assay [6] it was 4.24%. The inhibition in [7] was found to be 26%; in assay [8] it was 19.1%; in [9], 29.9%; in [10], 8.06%; in assay [11] it was 7.99%; in [12], 1.1%. For the same compound, the inhibition is -0.61% in assay [13]; 0.93% in [14]; 0.31% in assay [15]; 2.28% in assay [16]; 5.91% in [17]; -2.52% in [18]. The results for the inhibition in [19] and in assay [20] were -0.99% and -2.87%, respectively.
On to `COc1cc2ncnc(Nc3ccc(C)c(O)c3)c2cc1OC`, for which the inhibition in [1] turned out to be 2.78%; in assay [2] it was 2.48%; in assay [3], 4.22%; in assay [4], 3.96%; in [5] it was 2.36%; in assay [6] it was 5.14%. The inhibition in [7] was 33.2%; in [8] it was 7.06%; in assay [9] it was 18.9%; in assay [10], 1.88%; in assay [11], 5.95%; in [12], 3.91%. For the same compound, the inhibition in [13] was 3.21%; in assay [14], 1.77%; in assay [15], 2.03%; in [16], 4.56%; in [17], 5.91%; in assay [18], 4.01%. For the same compound, the inhibition in assay [19] amounted to 4.87%; in [20], 4.2%.
Take `COc1cc2ncnc(Nc3ccc4c(cnn4Cc4ccccc4)c3)c2cc1OC`: the inhibition in assay [1] was 2.31%; in assay [2], -0.75%; in assay [3] it was 1.06%; in [4], 0.57%; in [5] it was 0.85%; in [6], 4.47%. The inhibition in assay [7] was 5.69%; in assay [8] it was 4.37%; in assay [9] it was 3.7%; in assay [10], 0.22%; in [11] it was 1.45%; in assay [12], 2.62%. The inhibition in [13] is 3.63%; in [14], 0.21%; in [15], 0.75%; in assay [16] it was 1.02%; in assay [17], 1.16%; in assay [18] it was 1.64%. For the same compound, the inhibition amounted to 2.33% in assay [19] and 1.06% in [20].
On to `O=C1Nc2ccccc2/C1=C/Nc1ccc2[nH]c(=O)[nH]c2c1`, for which the inhibition was -0.46% in [1]; -0.36% in assay [2]; 5.21% in [3]; 1.86% in assay [4]; 5% in assay [5]; 3.92% in [6]. Also, the inhibition stood at 14.9% in assay [7]; 9.13% in assay [8]; 17.6% in assay [9]; 8.2% in assay [10]; 21.2% in assay [11]; 4.5% in assay [12]. Moreover, the inhibition in [13] was determined as 8.92%; in [14] it was 3.14%; in assay [15], 4.56%; in assay [16], 8.75%; in [17] it was 21.8%; in [18] it was 4.87%. In addition, the inhibition in assay [19] was determined as 7.45%; in assay [20], 3.6%.
As for `COc1cc(Nc2nccc(-c3cnn4ncccc34)n2)cc(OC)c1`, the inhibition in assay [1] stood at 6.78%; in assay [2], 4.42%; in [3], 10.6%; in assay [4] it was 0.14%; in assay [5] it was 1.55%; in assay [6], 8.12%. Besides, the inhibition in assay [7] was found to be 32.3%; in [8], 3.15%; in assay [9], 39.1%; in assay [10], 3.49%; in [11], 33.2%; in assay [12] it was 3.46%. The inhibition in assay [13] came out at 16.9%; in assay [14], 0.24%; in [15], 0.16%; in [16], 11.9%; in [17] it was 45.4%; in assay [18] it was 2.54%. Also, the values for the inhibition in assay [19] and in [20] were 19.9% and 3.83%, respectively.
On to `COc1ccc2ncnc(Nc3ccc(OCc4ccccc4)cc3)c2c1`, for which the inhibition worked out at 0.96% in assay [1]; 0.32% in [2]; 0.59% in assay [3]; 0.99% in assay [4]; 1.13% in assay [5]; 1.08% in [6]. The inhibition is 5.56% in [7]; 3.18% in assay [8]; 3.43% in [9]; 1.67% in [10]; 1.27% in assay [11]; 1.95% in assay [12]. Also, the inhibition in [13] turned out to be 3.16%; in assay [14], 0.6%; in assay [15] it was 2.34%; in [16], 6.26%; in [17], 8.76%; in assay [18] it was 1.48%. For the same compound, the inhibition in [19] came to 2.76%; in assay [20] it was 1.66%.

These data come from ChEMBL document CHEMBL1961873, “Compounds: GSK PKIS; Assays: Nanosyn kinase panel” (2012).
